{"source": "the antibiotic and cytotoxicity screens of Wong et al. (2023)", "note": "Screen size: about 39,000 compounds; about 1,500 (3.8%) were called active. The list comes from a sample in which actives are over-represented; it also holds similar structures and randomly drawn compounds.", "data": [{"system": "HSkMC (human skeletal muscle cells)", "assay": "cytotoxicity call (relative viability < 0.9)", "settings": "10 µM", "values": [{"smiles": "C[C@@H]1CCCCO[C@H](CN(C)C(=O)C2CCCCC2)[C@@H](C)CN([C@H](C)CO)C(=O)c2cc(NS(=O)(=O)c3ccc(Cl)cc3)ccc2O1", "cytotoxicity call": "inactive"}, {"smiles": "O=C(c1cnc2ccccc2c1)C1CC1", "cytotoxicity call": "inactive"}, {"smiles": "O=C(OC[C@H]1O[C@@H](OC(=O)c2cc(O)c(O)c(O)c2)[C@H](O)[C@@H](O)[C@@H]1O)c1cc(O)c(O)c(O)c1", "cytotoxicity call": "inactive"}, {"smiles": "O=C(C[C@@H]1C=C[C@@H](NS(=O)(=O)c2ccccc2F)[C@@H](CO)O1)NCCCN1CCOCC1", "cytotoxicity call": "inactive"}, {"smiles": "COc1ccccc1C(=O)Nc1ccc2c(c1)C(=O)N(C)[C@@H]1CC[C@H](CC(=O)NCc3ccc(Cl)c(Cl)c3)O[C@H]1CO2", "cytotoxicity call": "inactive"}, {"smiles": "C[C@H]1CC=CC[C@H](c2ccc3c(c2)OCO3)NC(=O)[C@@H](Cc2ccccc2)N(C)C(=O)c2ccccc2O1", "cytotoxicity call": "active"}, {"smiles": "COc1ccc(C#Cc2ccc3c(c2)[C@]2(C(=O)N3)[C@H](C(N)=O)[C@H]3C(=O)O[C@H](c4ccccc4)[C@H](c4ccccc4)N3[C@@H]2c2ccc(OCCO)cc2)cc1", "cytotoxicity call": "inactive"}, {"smiles": "C[C@@H]1CCCCO[C@@H](CN(C)S(=O)(=O)c2ccccc2)[C@@H](C)CN([C@@H](C)CO)C(=O)c2cc(NC(=O)C3CCCCC3)ccc2O1", "cytotoxicity call": "inactive"}, {"smiles": "C[C@@H]1CCCCO[C@@H](CN(C)Cc2ccc(C(=O)O)cc2)[C@H](C)CN([C@H](C)CO)C(=O)c2cc(NC(=O)NC3CCCCC3)ccc2O1", "cytotoxicity call": "inactive"}, {"smiles": "O=C(O)CC(O)(CC(=O)O)C(=O)O.[LiH].[LiH].[LiH]", "cytotoxicity call": "inactive"}, {"smiles": "O=C(C[C@H]1C[C@@H]2c3cc(NS(=O)(=O)c4ccc(F)cc4)ccc3O[C@@H]2[C@H](CO)O1)NCc1cccnc1", "cytotoxicity call": "inactive"}, {"smiles": "COc1cnc(SC)n(C)c1=O", "cytotoxicity call": "inactive"}, {"smiles": "COc1ccc(S(=O)(=O)N(C)C[C@H]2Oc3ccc(NC(=O)Cn4cnnn4)cc3CC(=O)N([C@@H](C)CO)C[C@H]2C)cc1", "cytotoxicity call": "inactive"}, {"smiles": "COc1ccc(NC(=O)N2C[C@@H](O)COC[C@@H]3O[C@H](CC(=O)NC4Cc5ccccc5C4)CC[C@H]32)cc1", "cytotoxicity call": "inactive"}, {"smiles": "C[C@H]1CN([C@@H](C)CO)C(=O)c2c(c3ccccc3n2C)-c2ccccc2CO[C@H]1CN(C)C(=O)c1cc(Cl)cc(Cl)c1", "cytotoxicity call": "inactive"}, {"smiles": "Cc1ccc(S(=O)(=O)C[C@H](C)N2CCOCC2)c(S(=O)(=O)C[C@@H](C)N2CCOCC2)c1", "cytotoxicity call": "inactive"}, {"smiles": "CCS(=O)(=O)Nc1ccc2c(c1)C(=O)N(C)[C@@H]1CC[C@@H](CC(=O)N[C@H]3CCN(Cc4ccccc4)C3)O[C@H]1CO2", "cytotoxicity call": "inactive"}, {"smiles": "C[C@H]1CN([C@@H](C)CO)C(=O)Cc2cc(NS(=O)(=O)c3cccs3)ccc2O[C@@H]1CN(C)Cc1ccc(Cl)c(Cl)c1", "cytotoxicity call": "inactive"}, {"smiles": "COc1cc(OC)c(S(=O)(=O)N(C)Cc2ccccc2)cc1S(=O)(=O)N(C)Cc1ccccc1", "cytotoxicity call": "inactive"}, {"smiles": "Nc1cccn2ncnc12", "cytotoxicity call": "inactive"}, {"smiles": "O=C(O)c1cc2sccc2s1", "cytotoxicity call": "inactive"}, {"smiles": "Cc1cccc(S(=O)(=O)N2C[C@H](O)COC[C@H]3O[C@H](CC(=O)NCc4ccncn4)CC[C@@H]32)c1", "cytotoxicity call": "inactive"}, {"smiles": "C[C@H]1CN([C@@H](C)CO)C(=O)c2cccc(NC(=O)C3CCCCC3)c2O[C@H]1CN(C)Cc1ccc(Oc2ccccc2)cc1", "cytotoxicity call": "inactive"}, {"smiles": "CC(C)CCC[C@@H](C)[C@H]1CC[C@H]2[C@@H]3C[C@@H](O)[C@@]4(O)C[C@@H](O)CC[C@]4(C)[C@H]3CC[C@]12C", "note": "[CHOLESTAN-3beta,5alpha,6beta-TRIOL ]", "cytotoxicity call": "active"}, {"smiles": "Cc1ccc(S(=O)(=O)N(C)C[C@@H]2Oc3ccc(NC(=O)Nc4ccc(C(F)(F)F)cc4)cc3CC(=O)N([C@H](C)CO)C[C@@H]2C)cc1", "cytotoxicity call": "active"}, {"smiles": "C[C@H]1CN([C@@H](C)CO)C(=O)Cc2cc(NC(=O)Nc3cccc4ccccc34)ccc2O[C@H]1CN(C)C(=O)Nc1cccc2ccccc12", "cytotoxicity call": "inactive"}, {"smiles": "C[C@@H]1CN([C@H](C)CO)C(=O)c2cc(NC(=O)Nc3ccc(C(F)(F)F)cc3)ccc2O[C@@H](C)CCCCO[C@@H]1CN(C)Cc1ccncc1", "cytotoxicity call": "active"}, {"smiles": "CN(C)CC(=O)N1[C@@H]2Cn3c(ccc(-c4ccccc4)c3=O)[C@H]1[C@@H](C(=O)N1CCOCC1)[C@@H]2CO", "cytotoxicity call": "inactive"}, {"smiles": "CO[C@H](CN(C)S(=O)(=O)c1cccc(Cl)c1)[C@@H](C)CN([C@@H](C)CO)S(=O)(=O)c1cccc(Cl)c1", "cytotoxicity call": "inactive"}, {"smiles": "CN1CCN(C(=O)C[C@H]2C=C[C@@H](NC(=O)Cc3ccccn3)[C@H](CO)O2)CC1", "cytotoxicity call": "inactive"}, {"smiles": "C[C@H](CCC(=O)O)[C@H]1CC[C@H]2[C@@H]3CC=C4C[C@@H](O)CC[C@]4(C)[C@H]3CC[C@]12C", "note": "[3beta-HYDROXYCHOL-5-ENIC ACID ]", "cytotoxicity call": "inactive"}, {"smiles": "CS(=O)(=O)N1CC(=O)Nc2ccccc21", "cytotoxicity call": "inactive"}, {"smiles": "COC1C(O)CC(=O)OC(C)CC=CC=CC(O)C(C)CC(CC=O)C1OC1OC(C)C(OC2CC(C)(O)C(OC(=O)CC(C)C)C(C)O2)C(N(C)C)C1O", "note": "(stereo not drawn) [KITASAMYCINS [A1 shown] ]", "cytotoxicity call": "inactive"}, {"smiles": "CCOC(=O)[C@H]1C/C=C/C[C@H](C(=O)OCC)C(=O)O[C@H]2[C@@H](OC)O[C@H](CO)[C@@H](OC(=O)Nc3ccc(Br)cc3)[C@@H]2OC1=O", "cytotoxicity call": "active"}, {"smiles": "C[C@@H]1CCCCO[C@@H](CN(C)Cc2ccccc2)[C@@H](C)CN([C@@H](C)CO)C(=O)c2cc(NC(=O)Nc3ccc(C(F)(F)F)cc3)ccc2O1", "cytotoxicity call": "active"}, {"smiles": "C[C@@H]1CN([C@H](C)CO)C(=O)c2cccc(NC(=O)Nc3ccc(F)cc3)c2O[C@H]1CN(C)Cc1ccc(Cl)c(Cl)c1", "cytotoxicity call": "active"}, {"smiles": "COc1ccc(NC(=O)N(C)C[C@H]2Oc3c(NC(=O)Nc4cccc5ccccc45)cccc3C(=O)N([C@@H](C)CO)C[C@@H]2C)cc1", "cytotoxicity call": "active"}, {"smiles": "COc1ccc(S(=O)(=O)N(C)C[C@@H]2OCCCC[C@H](C)Oc3ccc(NS(=O)(=O)c4cn(C)cn4)cc3C(=O)N([C@H](C)CO)C[C@@H]2C)cc1", "cytotoxicity call": "inactive"}, {"smiles": "O=C(C[C@@H]1CC[C@H]2[C@@H](COC[C@H](O)CN2C(=O)c2ccccc2)O1)N1CCOCC1", "cytotoxicity call": "inactive"}, {"smiles": "COc1ccccc1CNC(=O)C[C@@H]1C[C@H]2c3cc(NC(=O)c4ccc5c(c4)OCO5)ccc3O[C@H]2[C@@H](CO)O1", "cytotoxicity call": "inactive"}, {"smiles": "C[C@@H]1CN([C@@H](C)CO)C(=O)Cc2cc(NS(=O)(=O)c3ccccc3)ccc2O[C@@H]1CN(C)Cc1ccc(Cl)c(Cl)c1", "cytotoxicity call": "active"}, {"smiles": "C[C@H]1CN([C@@H](C)CO)C(=O)Cc2cc(NC(=O)Nc3cc(Cl)cc(Cl)c3)ccc2O[C@H]1CN(C)S(=O)(=O)c1ccc(Cl)cc1", "cytotoxicity call": "active"}, {"smiles": "Cc1noc(C)c1NC(=O)Nc1ccc2c(c1)C(=O)N([C@@H](C)CO)C[C@H](C)[C@H](CN(C)C(=O)Nc1ccccc1)OCCCC[C@H](C)O2", "cytotoxicity call": "inactive"}, {"smiles": "C[C@H](CO)N1C[C@H](C)[C@H](CN(C)Cc2ccc(Cl)c(Cl)c2)Oc2ccc(NS(=O)(=O)c3ccc(F)cc3)cc2C1=O", "cytotoxicity call": "inactive"}, {"smiles": "O=C(Oc1cccc2cccnc12)c1ccccc1", "cytotoxicity call": "inactive"}, {"smiles": "O=C(O)C1=CCCNC1", "cytotoxicity call": "inactive"}, {"smiles": "COc1ncc(-c2nc(N3CCOCC3)nc3c(CN4CCC(C(C)(C)O)CC4)cc(F)cc23)cc1NS(C)(=O)=O", "cytotoxicity call": "inactive"}, {"smiles": "Cc1ccc(S(=O)(=O)N(C)C[C@@H]2Oc3ccc(NC(=O)Nc4ccc(C(F)(F)F)cc4)cc3CC(=O)N([C@@H](C)CO)C[C@H]2C)cc1", "cytotoxicity call": "active"}, {"smiles": "COc1ccc(-c2oc3cc(O[C@@H]4O[C@@H](C)[C@H](O)[C@@H](O)[C@H]4O)cc(O)c3c(=O)c2O[C@@H]2O[C@H](CO)[C@@H](O)[C@H](O)[C@H]2O)cc1", "cytotoxicity call": "inactive"}, {"smiles": "C[C@@H]1CN([C@@H](C)CO)C(=O)Cc2cc(NS(=O)(=O)c3ccc(Cl)cc3)ccc2O[C@H]1CN(C)Cc1ccc(C(F)(F)F)cc1", "cytotoxicity call": "inactive"}, {"smiles": "COc1ccc(S(=O)(=O)Nc2ccc3c(c2)C(=O)N([C@H](C)CO)C[C@H](C)[C@H](CN(C)C(=O)Nc2ccc(F)cc2)OCCCC[C@H](C)O3)cc1", "cytotoxicity call": "inactive"}, {"smiles": "C[C@@H]1CN([C@@H](C)CO)S(=O)(=O)c2ccc(C#Cc3ccc(F)cc3)cc2O[C@@H]1CN(C)S(C)(=O)=O", "cytotoxicity call": "inactive"}, {"smiles": "COC[C@H](NC(=O)c1cnc(C)s1)C(=O)N[C@@H](COC)C(=O)N[C@@H](Cc1ccccc1)C(=O)[C@@]1(C)CO1", "cytotoxicity call": "active"}, {"smiles": "C[C@H]1CN([C@@H](C)CO)C(=O)Cc2cc(NC(=O)Nc3ccc(C(F)(F)F)cc3)ccc2O[C@@H]1CN(C)Cc1ccccc1", "cytotoxicity call": "inactive"}, {"smiles": "C[C@@H]1CCCCO[C@@H](CN(C)Cc2ccc(C(=O)Nc3ccccc3N)cc2)[C@@H](C)CN([C@H](C)CO)C(=O)c2cc(NC(=O)Nc3ccc(C(F)(F)F)cc3)ccc2O1", "cytotoxicity call": "active"}, {"smiles": "C[C@H]1CN([C@@H](C)CO)C(=O)c2cc(NC(=O)Nc3ccc(C(F)(F)F)cc3)ccc2O[C@H]1CN(C)S(=O)(=O)c1ccc(Cl)cc1", "cytotoxicity call": "inactive"}, {"smiles": "CCCN(C)C[C@H]1OCCCC[C@@H](C)Oc2ccc(NC(=O)Nc3ccc(F)cc3)cc2C(=O)N([C@@H](C)CO)C[C@H]1C", "cytotoxicity call": "inactive"}, {"smiles": "C[C@@H]1CN([C@H](C)CO)C(=O)c2cc(NC(=O)CCC(F)(F)F)ccc2O[C@@H]1CN(C)C(=O)Nc1cccc2ccccc12", "cytotoxicity call": "inactive"}, {"smiles": "C[C@H](O)C#Cc1ccc2c(c1)O[C@@H](CN(C)C(=O)Cc1ccccn1)[C@H](C)CN([C@@H](C)CO)S2(=O)=O", "cytotoxicity call": "inactive"}, {"smiles": "COc1ccc([Si](C)(C)[C@H]2[C@H](CC(=O)N(CCO)Cc3ccccc3)O[C@@]3(C(=O)N(Cc4cccc(N5CCCCC5=O)c4)c4ccccc43)[C@@H]2C)cc1", "cytotoxicity call": "inactive"}, {"smiles": "COc1ccc(S(=O)(=O)Nc2cccc3c2O[C@@H](CN(C)Cc2ccncc2)[C@H](C)CN([C@@H](C)CO)C3=O)cc1", "cytotoxicity call": "inactive"}, {"smiles": "O=C(Nc1cc(C(F)(F)F)cc(C(F)(F)F)c1)Nc1c(Br)cc(Br)cc1-c1nn[nH]n1", "cytotoxicity call": "inactive"}, {"smiles": "CC(C)C[C@@H]1NC(=O)[C@@H](C(C)C)NC(=O)[C@@H]2CCCN2C(=O)[C@@H](CC(=O)O)NC(=O)[C@@H](Cc2c[nH]c3ccccc23)NC1=O", "cytotoxicity call": "inactive"}, {"smiles": "CC(C)=CCc1c2c(c3occ(-c4ccc(O)c(O)c4)c(=O)c3c1O)C=CC(C)(C)O2", "cytotoxicity call": "active"}]}]}
